Each structure is given as a SMILES string. Counter-ions that a name gives are not always drawn. Unmarked numbers belong to inactive results.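 How the source made its calls: active = AUC significantly below DMSO controls by Student t-fit with adjusted P under 0.01; inactive = not significantly reduced.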

The experiment concerns Haemophilus parainfluenzae. In words: growth AUC normalised to DMSO control (fraction of control); higher = less growth inhibition, active = hit call of the paper. Particulars: 20 µM. A digest of the protocol:
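Pathogens passaged twice anaerobically were inoculated at a starting OD578 of 0.01 into pre-reduced mGAM plates with drug at 20 μM and 1% DMSO, sealed with breathable membranes. Haemophilus parainfluenzae medium was supplemented with hemin and NAD. OD578 was read hourly for 24 h, with three biological replicates. Growth-curve AUC was computed by the trapezoidal rule up to the exponential-to-stationary transition and normalised to DMSO controls on the same plate.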
With `CCn1cc(C(=O)O)c(=O)c2cc(F)c(N3CCNCC3)nc21` [Enoxacin], the “growth AUC normalised to DMSO control” value is 0.0701 (active).

With `COc1cc([C@@H]2c3cc4c(cc3[C@@H](O[C@@H]3O[C@@H]5CO[C@@H](C)O[C@H]5[C@H](O)[C@H]3O)[C@H]3COC(=O)[C@H]23)OCO4)cc(OC)c1O` [Etoposide], the “growth AUC normalised to DMSO control” value is 1.03.

As for `CCOC(=O)C(C)(C)Oc1ccc(Cl)cc1` [Clofibrate], the “growth AUC normalised to DMSO control” value was 1.01.

As for `CN1CCCN(C(c2ccccc2)c2ccc(Cl)cc2)CC1` (stereo unspecified) [Homochlorcyclizine dihydrochloride], the “growth AUC normalised to DMSO control” value is 0.942.

On to `CNC(=C[N+](=O)[O-])NCCSCc1ccc(CN(C)C)o1` [Ranitidine hydrochloride], for which the “growth AUC normalised to DMSO control” value is 0.992.

In the case of `C[C@]12CCC(=O)C=C1C=C[C@@H]1[C@@H]2CC[C@@]2(C)[C@H]1CC[C@@]21CCC(=O)O1` [Canrenone], the “growth AUC normalised to DMSO control” value is 1.

For the compound `COC(=O)Nc1nc2cc(C(=O)c3ccccc3)ccc2[nH]1` [Mebendazole], the “growth AUC normalised to DMSO control” value was 0.983.

Turning to `CCC1=C(C)CN(C(=O)NCCc2ccc(S(=O)(=O)NC(=O)N[C@H]3CC[C@H](C)CC3)cc2)C1=O` [Glimepiride], the “growth AUC normalised to DMSO control” value was 1.02.

With `N[C@H]1CONC1=O` [(S,-) Cycloserine], the “growth AUC normalised to DMSO control” value is 0.989.

Consider `CC1(C)O[C@@H]2C[C@H]3[C@@H]4C[C@H](F)C5=CC(=O)C=C[C@]5(C)[C@@]4(F)[C@@H](O)C[C@]3(C)[C@]2(C(=O)CO)O1` [Fluocinolone acetonide], for which the “growth AUC normalised to DMSO control” value is 0.995.

Turning to `CCN(CC)CCNc1ccc(CO)c2sc3ccccc3c(=O)c12` [Hycanthone], the “growth AUC normalised to DMSO control” value is 0.986.

With `CC(C)c1c(C(=O)Nc2ccccc2)c(-c2ccccc2)c(-c2ccc(F)cc2)n1CC[C@@H](O)C[C@@H](O)CC(=O)O` [Atorvastatin], the “growth AUC normalised to DMSO control” value was 0.996.

Consider `CCSc1ccc2c(c1)N(CCCN1CCN(C)CC1)c1ccccc1S2` [Thiethylperazine maleate], for which the “growth AUC normalised to DMSO control” value was 1.02.

With `CCN(CC)C(=O)Nc1ccc(OCC(O)CNC(C)(C)C)c(C(C)=O)c1` (stereo unspecified) [Celiprolol hydrochloride], the “growth AUC normalised to DMSO control” value was 0.991.

With `Cc1ccccc1C(OCCN(C)C)c1ccccc1` (stereo unspecified) [Orphenadrine hydrochloride], the “growth AUC normalised to DMSO control” value was 0.954.

Take `CCCCN1CCCCC1C(=O)Nc1c(C)cccc1C` (stereo unspecified) [Bupivacaine hydrochloride]: the “growth AUC normalised to DMSO control” value is 0.967.

In the case of `C=C(CC)C(=O)c1ccc(OCC(=O)O)c(Cl)c1Cl` [Ethacrynic acid], the “growth AUC normalised to DMSO control” value is 1.02.

For `COc1cc(N)c(Cl)cc1C(=O)NC1CCN(CCCOc2ccc(F)cc2)CC1OC` (stereo unspecified) [Cisapride], the “growth AUC normalised to DMSO control” value was 1.03.

Regarding `CN1CCN(CCCN2c3ccccc3Sc3ccc(Cl)cc32)CC1` [Prochlorperazine dimaleate], the “growth AUC normalised to DMSO control” value was 0.913.

With `CCc1nc(N)nc(N)c1-c1ccc(Cl)cc1` [Pyrimethamine], the “growth AUC normalised to DMSO control” value was 0.201 (active).

As to `CN1C(=O)CC(c2ccccc2)C1=O` (stereo unspecified) [Phensuximide], the “growth AUC normalised to DMSO control” value was 1.01.

`CN(C)CCCN1c2ccccc2CCc2ccc(Cl)cc21` [Clomipramine hydrochloride]: the “growth AUC normalised to DMSO control” value was 0.922.

In the case of `COc1cc(-c2ccc(=O)[nH]n2)ccc1OC(F)F` [Zardaverine], the “growth AUC normalised to DMSO control” value is 1.02.

Take `O=C(O)CCC(=O)c1ccc(-c2ccccc2)cc1` [Fenbufen]: the “growth AUC normalised to DMSO control” value was 0.905.

As for `CCCCC(=O)O[C@H]1CC[C@H]2[C@@H]3CCc4cc(O)ccc4[C@H]3CC[C@]12C` [Estradiol Valerate], the “growth AUC normalised to DMSO control” value was 1.06.

In the case of `CC[C@H](C)C(=O)O[C@H]1C[C@H](O)C=C2C=C[C@H](C)[C@H](CC[C@@H](O)C[C@@H](O)CC(=O)O)[C@H]21` [Pravastatin], the “growth AUC normalised to DMSO control” value was 1.09.

Take `Cn1c(=O)c2c(ncn2C)n(C)c1=O` [Caffeine]: the “growth AUC normalised to DMSO control” value was 1.04.

`NC(=O)NC1NC(=O)NC1=O` (stereo unspecified) [Allantoin]: the “growth AUC normalised to DMSO control” value was 0.974.

As to `CC(C)NCC(O)c1ccc(O)c(O)c1` (single isomer, unassigned; (+)) [(+) Isoproterenol-(+)-bitartrate salt], the “growth AUC normalised to DMSO control” value is 1.02.

With `COc1c2occc2c(OC)c2c(=O)cc(C)oc12` [Khellin], the “growth AUC normalised to DMSO control” value is 0.993.

Take `CC(=O)N(CC(O)CN(C(C)=O)c1c(I)c(C(=O)NCC(O)CO)c(I)c(C(=O)NCC(O)CO)c1I)c1c(I)c(C(=O)NCC(O)CO)c(I)c(C(=O)NCC(O)CO)c1I` (stereo unspecified) [Iodixanol]: the “growth AUC normalised to DMSO control” value is 0.976.

The values are drawn from the supplement of paper PMC12350171.
